Test results published in PubChem BioAssay AID651724 (National Center for Advancing Translational Sciences (NCATS), 2012).
About 1,700 (0.5%) of roughly 340,000 compounds were called active. Inconclusive results (about 2%) are left out. Many of the other results were omitted from the sample, so actives are more common in it than they were. A number with no mark means an inactive call. No stated cut-off is given here; in the data, active means activity change below about -65%; inconclusive means mostly about -30% to -63%; inactive means weaker than that.

Tested on: CtBP / adenovirus E1A interaction (AlphaScreen)
Assay: qHTS Assay for Inhibitors of the CtBP/E1A Interaction
Settings: AlphaScreen GST-E1A/His-CtBP binding, 1536-well; active compounds read low
Description: Carboxyl-terminal binding protein (CtBP) is a co-repressor for many transcription factors. […] Our studies have shown that CtBP is overexpressed in multiple human cancers, including lung, breast, and head and neck cancers. In particular, it is over-expressed in 50% of primary lung cancer and 90% of metastatic lesions. CtBP suppresses epithelial-specific genes as well as genes critical for apoptosis, providing the underlying molecular mechanism for its role in tumorigenesis. […] Based on the above data, we hypothesize that 1) CtBP suppresses the pro-apoptotic and epithelial genes, therefore overexpressed CtBP in human cancer cells increases EMT and cancer survival; 2) decreasing CtBP's function represents a targeted therapy for lung cancer and potentially multiple cancer types. As a co-repressor, CtBP binds to E1A and other transcription factors through a conserved peptide motif to carry out its action. Inhibiting this interaction using small molecules can potentially serve as effective cancer therapeutics.
To this end, we have developed a homogenous AlphaScreen assay targeting the CtBP/E1A interaction. We performed a large scale HTS of the Molecular Libraries Small Molecule Repository (MLSMR) to identify inhibitors of the CtBP/E1A interaction as potential anti-cancer therapeutics. Compounds identified can also be used as chemical probes to better understand the biological functions of CtBP.
NIH Chemical Genomics Center [NCGC]
NIH Molecular Libraries Probe Centers Network [MLPCN]
Assay Submitter (PI): Rui Zhao, University of Colorado Denver
The first step of the 5uL AlphaScreen assay is to dispense assay buffer (50 mM Tris, pH 8.0, 300 mM NaCl, 0.05% BSA, 0.02% Tween 20, 1 mM TCEP) into a Greiner 1536 white solid bottom microtiter plate (789175-F). Five microliters is added to Column 1, 4 uL is added to Column 2 and 3 uL is added to Columns 3 through 48. A 5X protein solution (125 nM GST-E1A protein + 125 nM His-tagged CtBP protein) is mixed and 1 uL is dispensed to Columns 3-48. Using a 1536 pintool, 23 nL of compound is transferred to the assay plate and the plate is incubated with a lid at 37 deg C in the dark for two hours. A solution of 5X AlphaScreen beads is mixed (50 ug/mL Glutathione linked donor beads + Nickel chelated acceptor beads) and 1 uL is dispensed to Columns 2-48. The assay plate is incubated for one hour, with a lid, at 37 deg C in the dark. The plate is read using a Perkin Elmer Envision using an AlphaScreen protocol.
On the % scale 0 is the no-effect control and ±100 the full control effect.

| Structure (SMILES) | activity change |
| --- | --- |
| Cc1ccc(S(=O)(=O)N2CCCCC2)cc1NC(=O)CCNC(=O)c1ccccc1Cl | 2% |
| O=C(COC(=O)COc1cc(Cl)c(Cl)cc1Cl)NC1CC1 | -0.684% |
| CCOC(=O)c1cc(-c2sc(NC(=O)c3ccccc3)nc2C)n(-c2ccc(Br)cc2)n1 | 0% |
| COc1ccc(Cc2nnc(SC)[nH]c2=O)cc1 | 0.0747% |
| S=c1[nH]nc(-c2cccs2)n1/N=C/c1cccs1 | 0% |
| Cc1cc(F)ccc1S(=O)(=O)N1CCCOC1CNC(=O)C(=O)NCCC1=CCCCC1 (stereo not given) | 22.2% |
| CCCCCNC(=O)C1C(=O)Nc2ccccc2C(=O)N1C(C)(C)C (stereo not given) | -0.209% |
| O=C1c2ccccc2C(=O)N1CCCc1nc(-c2ccccc2)no1 | 5.59% |
| COc1ccc2cc1Oc1ccc(cc1)C[C@H]1c3cc(c(OC)cc3CCN1C)Oc1c(O)c(OC)cc3c1[C@H](C2)N(C)CC3 | -4.43% |
| Cc1cccc(C(=O)C(O)(c2ccccc2)C2CCCCC2=O)c1 (stereo not given) | 3.76% |
| O=C(OCC(=O)N1CCCCCC1)c1ccc(Cl)nc1 | -1.48% |
| NC(=O)N/N=C\c1cccs1 | -12.4% |
| C/C(=N\NC(=O)c1ccccc1F)c1ccccn1 | -97.9% (active) |
| CCOC(=O)N/N=C/c1cccnc1 | 25.9% |
| Cc1ccc(C(=O)N/C(=C\c2cccs2)C(=O)NCCc2ccccn2)cc1C | -19.9% |
| O=C(COc1cc2oc(=O)c3c(c2cc1Cl)CCC3)NCCCN1CCOCC1 | -65.9% (active) |
| CC(C)Oc1ccc(CN2CCC2(C)C(=O)NCc2ccc(C(F)(F)F)cc2)cc1 (stereo not given) | 0.872% |
| N#CCCN(C(=S)Nc1ccc(Cl)c(Cl)c1)C1CCCCC1 | 0% |
| CC(=O)Nc1cc(-c2ccccc2N(C)C)cn2c(-c3ccc(F)c(Cl)c3)cnc12 | -22.9% |
| CC(C)c1c(C(=O)N/N=C/c2ccccc2C(=O)O)nnn1-c1nonc1N | 18.7% |
| CC(C)Nc1ncnc2c1ncn2[C@H]1CN(Cc2ccncc2)C[C@@H](CO)O1 | 4.17% |
| Cc1ncc(CO)c(/C=N/NC(=O)c2cccc(S(=O)(=O)N3CCCC3)c2)c1O | 0% |
| COc1cccc(/C=N/Nc2ncc(C(F)(F)F)cc2Cl)c1O | -98.2% (active) |

| Structure (SMILES) | activity change |
| --- | --- |
| COc1cncc(-c2cnc3sc(NCCc4ccccn4)nn23)c1 | -68.3% (active) |
| CCOC(=O)N1CCN(C(c2ccnc3ccccc23)c2nnnn2-c2c(C)cccc2C)CC1 (stereo not given) | 0% |
| CCOC(=O)C=Cc1ccc(C(=O)OCC)[nH]1 | 1.94% |
| Cc1ccc(C(=O)NNC(=O)c2ccncc2)cc1S(=O)(=O)N1CCCCC1 | -2.42% |
| CC(=O)Nc1cc(-c2cccc(CO)c2)cn2c(-c3cccc(C(F)(F)F)c3)cnc12 | 3.79% |
| CCCCNC(=O)CSc1nc2n[nH]c(C)c2c(=N)n1-c1cccc(Cl)c1C | -0.913% |
| COc1ccc(NC(=O)CCNC(=O)Cn2cnc3sc4c(c3c2=O)CCCC4)cc1OC | 0.477% |
| COc1cc(C(=O)CCc2ccc3c(c2)OCO3)cc(OC)c1OC | 2.78% |
| COC(=O)c1ccc(NC(=O)CSc2nc(N)c(NC(=O)c3ccc(Br)o3)c(=O)[nH]2)cc1 | -65.1% (active) |
| CC(C)(C)Cc1c(C2CCCCC2)nc2ccc(Br)cn12 | 10.7% |
| Cc1onc(-c2ccccc2)c1-c1nnc(COC(=O)c2ccc(N(C)C)cc2)o1 | 2.13% |
| Oc1ccc(N=Nc2nccs2)c(O)c1 | -92.5% (active) |
| O=C1c2cccc3cccc(c23)C(=O)N1CCCCCc1n[nH]c(=S)o1 | -82.2% (active) |
| COc1ccc([C@H]2CC(=O)C[C@@H](CCn3cc(CC4CCCC4)nn3)O2)cc1 | -3.9% |
| CCOc1cccc(/C=N/N2C(=O)CSC2=S)c1O | -92.9% (active) |
| CC(=O)Nc1cc(-c2ccc(N3CCN(C)CC3)cc2)cn2c(-c3ccc(F)cc3)cnc12 | -22% |
| Cc1nc2c(OCc3cccc(Cl)c3)cccn2c1N(C)CC1CC1 | -6.06% |
| Cc1c(NC(=O)CSc2cccc3cccnc23)c(=O)n(-c2ccccc2)n1C | -87.1% (active) |
| Cc1ccc(C(=O)Oc2coc(CSc3nnc(NC(=O)c4cccs4)s3)cc2=O)cc1C | -16.7% |
| CC1(C(=O)NCc2ccc3c(c2)OCO3)CCN1C(=O)Cc1cccc2ccccc12 (stereo not given) | -3.05% |
| O=C(/C=C/c1ccccc1)Oc1coc(CSc2ncccn2)cc1=O | -92.2% (active) |
| COc1ccc(/C=N/NC(=O)c2ccncc2)cc1CN1CCCc2ccccc21 | 13.2% |
| COc1cccc(CNc2nc(NCc3ccccc3OC)nc3ccsc23)c1 | -7.75% |

| Structure (SMILES) | activity change |
| --- | --- |
| CC(=O)Nc1cccc(-c2cc(NC=O)c3ncc(-c4ccc(F)c(Cl)c4)n3c2)c1 | 6.58% |
| CCOC(=O)c1ccc(Nc2cc3ccccc3c(=O)[nH]2)cc1 | 2.43% |
| OC(c1ccccc1)c1nc(/C=C/c2ccc(C(F)(F)F)cc2)cs1 (stereo not given) | 7.85% |
| CCc1nc2ccc(C(=O)Nc3cccc(OC)c3)cn2c1N(CCC(C)C)CCN(C)C | -9.75% |
| S=C(NN=Cc1ccccn1)Nc1ccccn1 | -73.6% (active) |
| CNC(=O)C1CN(C(=O)c2cccc(S(=O)(=O)N3CCc4ccccc43)c2)c2ccccc2O1 (stereo not given) | -7.74% |
| CCOc1ccc(-n2c(O)c(/C=N/Nc3nc(C)cc(C)n3)c3ccccc3c2=O)cc1 | -6.77% |
| CC(=NNC(=S)N1CCCCCC1)c1ccccn1 | -89.7% (active) |
| CCCCC(=O)N(C)c1c(CC)nc2c(OCc3ccc(S(C)(=O)=O)cc3)cccn12 | 0.375% |
| CN(C)C(CNC(=O)c1cc(Br)c(Br)s1)c1ccco1 (stereo not given) | 0.728% |
| CCC(C(=O)OCCN(CC)CC)c1ccccc1 (stereo not given) | -0.583% |
| O=C(CC(CC(=O)c1ccccc1)c1ccco1)c1ccccc1 | 4.89% |
| CCc1nc2c(OCc3ccc(C(=O)OC)cc3)cccn2c1N(C)C(=O)C(C)C | 0.85% |
| CC1(C)OC(=O)C2=C(C[C@@H](C3CC3)O[C@H]2CCc2cccc(Cl)c2)O1 | 11.1% |
| CCc1cc(=O)oc2c(C)c(OCC(=O)NCCN3CCOCC3)ccc12 | -6.07% |
| Cc1[nH]c2ccccc2c1C(=O)c1cc([C@H](NC(=O)OC(C)(C)C)C(C)C)sc1N | -23.1% |
| NS(=O)(=O)c1ccc(CCNS(=O)(=O)c2cccc3cccnc23)cc1 | 3.18% |
| COc1ccc(-c2coc3c(C(=O)NC(C)C)cccc23)c(C)c1 | -12.9% |
| Cc1ccc(S(=O)(=O)N2C[C@H]3n4c(=O)ccc(=O)n4C[C@H](OC(=O)NC4CCCC4)[C@@]3(O)C2)cc1 | 2.31% |
| Oc1c(C(c2ccccn2)N2CCOCC2)ccc2cccnc12 (stereo not given) | -81.3% (active) |
| Cc1cc([N+](=O)[O-])c(N2CCC[C@@H]2C(=O)O)c([N+](=O)[O-])c1 | 4.03% |
| Cc1cc(C(=O)N/N=C/c2ccccn2)c2ccccc2n1 | -14.7% |
| COCOc1cccc(CN2CCC(C)(Oc3ccc(SC)cc3)C2)c1 (stereo not given) | -22.6% |

| Structure (SMILES) | activity change |
| --- | --- |
| CCCCCNC(=O)C(c1ccc(OC)cc1)n1c(=O)c(-c2ccccc2)nc2ccccc21 (stereo not given) | 0% |
| Cc1ccc(NC(=O)CSc2nn3c(=O)c(C)nnc3s2)cc1Cl | -85.4% (active) |
| Cc1c(Cl)c([N+](=O)[O-])nn1Cc1ccc(C(=O)N/N=C\c2cc(Cl)ccc2O)o1 | -70.3% (active) |
| CC(C)(C)C(=O)CSc1nc2ccccc2o1 | 11.1% |
| NC(=O)NC(CC(=O)NNC(=O)c1ccccn1)c1ccc(Cl)cc1 (stereo not given) | -76% (active) |
| O=C(CSc1nc2ccccc2o1)N1CCN(c2ccccc2)CC1 | -3.28% |
| O=[N+]([O-])c1ccccc1S(=O)(=O)Nc1cccc2cccnc12 | -78.7% (active) |
| Cc1nc2ccccc2nc1N/N=C/c1ccc(O)cc1O | -92.6% (active) |
| Cc1nnc(N/N=C/c2ccccn2)[nH]c1=O | -90.3% (active) |
| O=C(Cn1ncc2c3ccccc3n(Cc3ccccc3)c2c1=O)NCc1ccccn1 | -0.706% |
| COCCCNC(=O)c1cccc2c(-c3ccc(O)c(OC)c3)coc12 | -18.4% |
| Cc1cccc(C)c1NC(=O)CN1CCN(c2ccc(F)cc2)CC1 | -4.18% |
| CCOc1ccc(C(CC(=O)O)NC(=O)Cc2ccccc2)cc1OC (stereo not given) | -13.3% |
| O=C(NCc1cccnc1)c1cc(C2CCCN(C(=O)CCCc3ccccc3)C2)on1 (stereo not given) | 0.406% |
| COC(=O)[C@@]12C[C@@H](CC(=O)NCc3cccc(C(F)(F)F)c3)C(=O)N(Cc3ccco3)C1=CCC(C)(C)C2 | -3.58% |
| COCCNC(=O)CSc1nc(N)c(NC(=O)c2ccco2)c(=O)[nH]1 | 12.4% |
| O=C1c2ccccc2C(=O)c2c1cccc2N1CCN(CCO)CC1 | -25.7% |
| Cc1cc(O)ccc1-c1cc(C(=O)NCc2cc(C(F)(F)F)cc(C(F)(F)F)c2)[nH]n1 | 0.488% |
| O=C(CN1C(=O)C2C3C=CC(C3)C2C1=O)NCCc1ccccc1Cl (stereo not given) | 12.6% |
| COC(=O)[C@@]12C[C@@H](CC(=O)NCCCCc3ccccc3)C(=O)N(Cc3ccccc3)C1=CCC(C)(C)C2 | -0.75% |
| O=S(=O)(Nc1ccc2nc(-c3ccco3)[nH]c2c1)c1ccccc1 | -18.3% |
